Measured values reported in PubChem BioAssay (Tox21).
Results filed as inconclusive are left out. Where a call stands in place of a potency, no number is given. Activity calls are given as the source filed them. Unless noted, the call rests on the fitted dose curve; in most records, active means well fitted curve in the direction sought with a large enough effect in the repeat runs; inconclusive means weak or mixed curves; inactive means no such curve, though single readings can be large; an effect the other way counts as inactive or inconclusive.

What was measured:
[1] = qHTS assay to identify small molecule antagonists of the glucocorticoid receptor (GR) signaling pathway - cell viability counter screen (AID 720693); further: nearly all actives have a fitted effect of over 55% in size
[2] = qHTS assay for identifying genotoxic compounds that show differential cytotoxicity against isogenic chicken DT40 cell lines with known DNA damage response pathways - wild type cell line (AID 743012); further: nearly all actives have a fitted effect of over 60% in size; further: potency means the concentration at half of the fitted maximal effect
In short: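 CellTiter-Glo luminescence readout of viability in wild type DT40 cells after 40 h compound exposure at 37 C/5% CO2; 300 cells/well; reagent incubated 30 min at room temperature before reading.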

[3] = qHTS assay for identifying genotoxic compounds that show differential cytotoxicity against isogenic chicken DT40 cell lines with known DNA damage response pathways - Rev3 mutant cell line (AID 743014); further: nearly all actives have a fitted effect of over 55% in size; further: potency means the concentration at half of the fitted maximal effect
[4] = qHTS assay for identifying genotoxic compounds that show differential cytotoxicity against isogenic chicken DT40 cell lines with known DNA damage response pathways - Rad54/Ku70 mutant cell line (AID 743015); further: nearly all actives have a fitted effect of over 60% in size; further: potency means the concentration at half of the fitted maximal effect
[5] = qHTS assay to identify small molecule antagonists of the androgen receptor (AR) signaling pathway - cell viability counter screen (AID 743033; further: nearly all actives have a fitted effect of over 45% in size)
[6] = qHTS assay to identify small molecule antagonists of the androgen receptor (AR) signaling pathway using the MDA cell line - cell viability counter screen (AID 743041; further: nearly all actives have a fitted effect of over 45% in size)
In short: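 Using the breast carcinoma line MDA-kb2 AR-luc, test chemicals were co-incubated with R1881 for 16 h; CellTiter-Fluor reagent, added at 15.5 h, provided a fluorescence measure of live cells.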

[7] = qHTS assay to identify small molecule antagonists of the thyroid receptor (TR) signaling pathway (AID 743065); further: series mostly up to about 70 µM; nearly all actives have a fitted effect of over 55% in size
In short: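 Antagonism measured as loss of luciferase signal in GH3 cells stably carrying a TRE-luciferase reporter, co-treated with compound and T3 (1 nM final) for 23.5 h at 37 C. Viability was read in the same well by CellTiter-Fluor.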

[8] = test system: thyroid hormone receptor (rat, GH3 cells); test: qHTS assay to identify small molecule agonists of the thyroid receptor (TR) signaling pathway (AID 743066; calls by dose curve)
[9] = qHTS assay to identify small molecule antagonists of the estrogen receptor alpha (ER-alpha) signaling pathway - cell viability counter screen (AID 743074; calls by dose curve; further: nearly all actives have a fitted effect of over 45% in size)
[10] = biological target: Estrogen receptor (Homo sapiens) (UniProt P03372); test: qHTS assay to identify small molecule agonists of the estrogen receptor alpha (ER-alpha) signaling pathway (AID 743075; calls by dose curve)
Sequence of Estrogen receptor (Homo sapiens) (P03372 whole entry, looked up): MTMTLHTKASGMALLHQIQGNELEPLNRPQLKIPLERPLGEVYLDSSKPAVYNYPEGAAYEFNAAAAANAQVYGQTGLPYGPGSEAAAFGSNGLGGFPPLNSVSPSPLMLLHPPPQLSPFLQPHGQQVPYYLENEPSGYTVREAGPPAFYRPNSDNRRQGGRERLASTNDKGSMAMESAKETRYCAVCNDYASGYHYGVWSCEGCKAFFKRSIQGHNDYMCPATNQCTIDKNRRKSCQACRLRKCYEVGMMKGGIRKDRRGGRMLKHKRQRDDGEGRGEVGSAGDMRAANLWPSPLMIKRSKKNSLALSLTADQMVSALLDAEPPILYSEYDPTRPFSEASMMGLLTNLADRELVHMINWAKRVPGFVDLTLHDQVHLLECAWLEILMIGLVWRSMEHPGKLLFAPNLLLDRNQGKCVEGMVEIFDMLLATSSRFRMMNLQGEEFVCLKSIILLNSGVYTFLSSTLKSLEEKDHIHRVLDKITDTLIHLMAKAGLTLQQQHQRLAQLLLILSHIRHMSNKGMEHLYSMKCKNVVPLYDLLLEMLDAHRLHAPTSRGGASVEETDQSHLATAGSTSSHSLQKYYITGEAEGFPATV

[11] = biological target: Estrogen receptor (Homo sapiens) (UniProt P03372); test: qHTS assay to identify small molecule agonists of the estrogen receptor alpha (ER-alpha) signaling pathway using the BG1 cell line (AID 743079); further: nearly all actives have a fitted effect of over 20% in size
[12] = qHTS assay to identify small molecule antagonists of the estrogen receptor alpha (ER-alpha) signaling pathway using the BG1 cell line (AID 743080; calls by dose curve;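 further: BG1 cells stimulated with 17beta-estradiol alongside compound; series mostly up to about 70 µM; nearly all actives have a fitted effect of over 25% in size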)
In short: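 After 5 days in phenol-red-free 10% charcoal-stripped FBS medium, BG1-Luc-4E2 cells were seeded, left 24 h at 37 C, co-treated with compounds and 17beta-estradiol for 21.5 h, then assayed for viability and luciferase.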

[13] = qHTS assay to identify small molecule antagonists of the estrogen receptor alpha (ER-alpha) signaling pathway using the BG1 cell line - cell viability counter screen (AID 743081);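 further: compound given together with 17beta-estradiol as the ER stimulus; series mostly up to about 70 µM; nearly all actives have a fitted effect of over 45% in size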
Aromatase (Homo sapiens) = Aromatase (Homo sapiens) (UniProt P11511); test: qHTS assay to identify aromatase inhibitors (AID 743083); further: series mostly up to about 70 µM; nearly all actives have a fitted effect of over 55% in size
Sequence of Aromatase (Homo sapiens) (P11511 whole entry, looked up): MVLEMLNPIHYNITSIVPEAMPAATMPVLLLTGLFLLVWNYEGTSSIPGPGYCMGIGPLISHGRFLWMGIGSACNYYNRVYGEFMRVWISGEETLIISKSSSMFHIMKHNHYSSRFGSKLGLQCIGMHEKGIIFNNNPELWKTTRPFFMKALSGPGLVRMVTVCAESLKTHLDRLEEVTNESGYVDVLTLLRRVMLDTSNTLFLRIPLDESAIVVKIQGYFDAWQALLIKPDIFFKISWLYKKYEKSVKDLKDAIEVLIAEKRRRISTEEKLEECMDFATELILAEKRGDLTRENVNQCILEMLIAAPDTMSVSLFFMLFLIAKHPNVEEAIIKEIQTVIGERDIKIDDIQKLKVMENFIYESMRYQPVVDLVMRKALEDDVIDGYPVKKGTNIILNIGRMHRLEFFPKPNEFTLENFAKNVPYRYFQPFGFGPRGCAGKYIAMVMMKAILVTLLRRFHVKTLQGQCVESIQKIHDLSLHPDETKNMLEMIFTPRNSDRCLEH

[14] = qHTS assay to identify small molecule antagonists of the thyroid receptor (TR) signaling pathway - cell viability counter screen (AID 743064); further: nearly all actives have a fitted effect of over 50% in size
In short: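 GH3.TRE-Luc rat pituitary cells carrying a TRE-luciferase reporter were treated with compound plus 1 nM T3 (final) for 23.5 h at 37 °C. Viability was then read in the same wells by CellTiter-Fluor fluorescence after a further 30 min.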

[15] = biological target: Estrogen receptor (Homo sapiens) (UniProt P03372); test: qHTS assay to identify small molecule antagonists of the estrogen receptor alpha (ER-alpha) signaling pathway (AID 743069; active means well fitted curve in the direction sought with a large enough effect in the signal ratio in the repeat runs, not every such curve was filed as active; the % refers to the signal ratio)
In short: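 Fluorescence intensity from a beta-lactamase FRET substrate served as the read-out. Cells: HEK293 with stably integrated ER-alpha-UAS-bla reporter. Agonist 17beta-estradiol was co-added with compounds; incubation 18 hr at 37C, substrate 2 hr at room temperature.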

Compound	Potency [1]	Potency [2]	Potency [3]	Potency [4]	outcome [5]	outcome [6]	Potency [7]	Potency [8]	Potency [9]	Potency [10]	Potency [11]	outcome [12]	outcome [13]	outcome (Aromatase (Homo sapiens))	Potency [14]	Potency [15]
C=CC(C)(O)CC/C=C(\C)CC (stereo not drawn)	inactive	inactive	inactive	inactive	inactive	inactive	inactive	inactive	inactive	inactive	inactive	inactive	inactive	inactive		
Nc1c(NC/C=C\COc2cc(CN3CCCCC3)ccn2)c(=O)c1=O	inactive	inactive	inactive	inactive	inactive	inactive			inactive					inactive		
C1=CCC(c2ccccc2)CC1 (stereo not drawn)	inactive	61.1 µM (active)	30.6 µM (active)	54.5 µM (active)	inactive	inactive	inactive	inactive	inactive				inactive	inactive		
CCCCCCCCCCCCC	inactive	inactive	inactive	inactive		inactive	inactive	inactive	inactive	inactive	inactive	inactive	inactive	inactive	inactive	inactive
NC(=O)NNC(N)=O	inactive	inactive	inactive	inactive	inactive	inactive	inactive	inactive	inactive	inactive	inactive	inactive	inactive	inactive		
NC(Cc1c[nH]c2ccccc12)C(=O)O (stereo not drawn)	inactive	inactive	inactive	inactive	inactive	inactive	inactive	inactive	inactive				inactive	inactive		
